Source: PubChem BioAssay (NCI)
The panel holds about 83,000 compounds, 20% with a hit somewhere; the sample as a whole holds those more often.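 Testing used 96-well plates and a 48-hour single-concentration exposure. Example: -40 means 40% of the starting cells died.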 Unmarked numbers belong to inactive results. Activity calls are given as the source filed them.

system: SK-MEL-28 melanoma; assay: NCI-60 one-dose screen, 48 h (100 = growth as untreated, 0 = no growth, -100 = all killed); settings: 10 µM
Experimental: Growth inhibition of the SK-MEL-28 human tumor cell line is measured as a screen for anti-cancer activity. Cells are grown in 96 well plates and exposed to the test compound for 48 hours. Compounds are tested at a single concentration, which is 10^-5 M for most compounds. The reported endpoint is percent growth (GI% or GIPRCNT), where numbers from 0 - 100% represent growth inhibition, and numbers from -100% - 0 represent cell death. For example, a value of 40 represents 60% growth inhibition. A value of 0 means no net growth occurred over the course of the experiment. A value of -40 indicates 40% of cells at the beginning of the experiment died by the end of the experiment. A value of -100 means all cells are dead at the end of the experiment.
NCI-60 Human Tumor Cell Lines Screen was performed using the standard one-dose NCI protocol, which is described in more detail at https://dtp.cancer.gov/discovery_development/nci-60/default.htm.
Compounds with GIPRCNT values below 10 were considered active. Activity score was based on GIPRCNT using the following formula: […]
Score is 0 for GIPRCNT values of 100 or above, 50 for GIPRCNT values of 0, and 100 for GIPRCNT values of -100.

| Structure (SMILES) | growth |
| --- | --- |
| c1cncc(-c2csc(-c3c[nH]c4ccccc34)n2)c1 | 103% |
| CCN(CC)CCOc1cccc2c1C(=O)c1ccccc1C2=O | 111% |
| O=C(N/N=C/c1ccc([N+](=O)[O-])cc1)c1ccccc1Nc1cccc(C(F)(F)F)c1 | 91.7% |
| CCOS(=O)(=O)c1c(C(C)C)cc(C(C)C)cc1C(C)C | 96.5% |
| CN(C)c1ncnc2c1nnn2C1OC(CO)C(O)C1O (stereo not given) | 12.6% |
| COc1cc(-c2ccc[nH]2)[nH]c1/C=C1\N=C(C)C(C(=O)NC(C)C)=C1C | 44% |
| O=C(O)COc1c(Cl)cc([N+](=O)[O-])cc1Cl | 102% |
| O=C(NCCNC(=O)c1ccc(F)cc1)Nc1ccc(-n2cc(-c3ccncc3)c(-c3ccc(Cl)c(O)c3)n2)cc1 | 18.4% |
| CN(C)CCC1(c2ccccc2)CCN(C)C1=O (stereo not given) | 103% |
| O=C(O)c1ccc(-n2cc(CNc3ccc(Oc4ccccc4)cc3)c(-c3ccccc3)n2)cc1 | 86.8% |
| NS(=O)(=O)c1ccc(Br)cc1 | 104% |
| O=C1c2ccccc2C(=O)c2c1ccc1c(=O)n(-c3ccccc3C(F)(F)F)nnc21 | 63.5% |
| N#Cc1cnn(C(=O)c2nn(-c3ccc(Cl)cc3)cc2O)c1N | 56.1% |
| Cc1ccc(C2NC(=S)N3C(c4ccc(C)cc4)NC(=S)N23)cc1 (stereo not given) | 58.7% |
| COc1ccc(-c2cc(-c3ccc(OC)c(OC)c3)nc(SCCCC(=O)NO)n2)cc1 | 19.2% |
| CC(=O)/C(=C/c1ccc(Br)cc1)C(=O)c1ccccc1 | 100% |
| O=C(O)c1cc([N+](=O)[O-])ccc1Oc1ccccc1 | 107% |
| NS(=O)(=O)Oc1ccc(NC(=O)C2CCCCCC2)cc1 | 104% |
| Cc1cccc(N=Cc2ccccc2O)c1C | 106% |
| Cc1c(Cl)cccc1NC(=O)CN1CCOCC1 | 109% |

| Structure (SMILES) | growth |
| --- | --- |
| CCOC(=O)c1cc(C(=O)c2ccc(Cl)cc2)n2ccc(-c3cc[n+](CC(=O)c4ccc(OC)cc4)cc3)cc12 | 99.6% |
| Cc1c(Cl)cccc1NC(=O)CCCl | 108% |
| CC(=O)Nc1ccc(CC[C@H]2CCC/C=C/[C@@H]3C[C@H](O)C[C@H]3[C@H](O)/C=C/C(=O)O2)cc1 | 6.75% (active) |
| Cc1cc(C(C#N)c2ccc(Cl)cc2)c(Cl)cc1NC(=O)c1cc(I)cc(I)c1O (stereo not given) | 63.5% |
| Nc1nc(Cn2c(-c3nonc3N)nc3ccccc32)nc(N2CCCCC2)n1 | 95% |
| COc1cc(C2CC(c3ccc4c(c3)OCO4)=NN2c2ccccc2)cc(OC)c1OC (stereo not given) | 99.7% |
| CC[C@@H](C(=O)[C@@H](C)[C@@H](O)[C@H](C)[C@@H]1O[C@@H]([C@@H](CC)C(=O)N(CC)CC)CC[C@@H]1C)C1O[C@]2(C=CC(=O)[C@]3(CC[C@@](C)([C@H]4CC[C@](O)(CC)[C@H](C)O4)O3)O2)[C@H](C)C[C@@H]1C (stereo not given in full) | 19.5% |
| Nc1nccc(OCCO)n1 | 112% |
| CN1CCN(c2cc3c(cc2F)c(=O)c(C(=O)O)cn3-c2ccc(F)cc2)CC1 | 105% |
| O=C(Nc1cccc2c1CCCC2)c1cc2ccccc2cc1O | 34.2% |
| O=C(/C=C/C=C/c1c(C2CC2)nc2ccccc2c1-c1ccc(F)cc1)c1cccs1 | -2.12% (active) |
| Cc1cc(Br)nnc1Br | 114% |
| COc1cc(/C=C/c2cc(/C=C/c3ccc(O)c(OC)c3)[nH]c(=O)n2)ccc1O | 50.9% |
| COc1ccc2nc(-c3ccc(Cl)cc3)cc(-c3nnc(SC/C(=N\O)c4ccccc4)n3-c3ccccc3)c2c1 | 94.3% |
| Cc1noc(C)c1CSc1ccccc1C(=O)N1CCN(c2cccc(C(F)(F)F)c2)CC1 | 91.4% |
| NC1=NC(c2ccccc2)C2=C(N1)/C(=C/c1ccccc1)CCC2 (stereo not given) | 102% |
| COc1ccc(-c2cc(-c3ccccc3)nc(SCCCC(=O)NO)n2)cc1 | 19.2% |
| OC[C@H]1OC([S-])[C@H](O)[C@@H](O)[C@@H]1O.[Au+] (stereo not given in full) | 68.9% |
| COc1ccc(C(=O)COc2cccc(/C=C3\Cc4ccccc4C3=O)c2)cc1 | 103% |
| CC(C)c1cc(N=O)cc(C(C)C)c1O | 105% |
